Laboratory results: PubChem BioAssay (NCI)
This is part of a sample that, as a whole, favours compounds with a hit. Of some 83,000 tested, about 20% had one in any assay.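 In brief: 96-well plates, 48 h treatment, single concentration, percent growth endpoint.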 Unmarked numbers belong to inactive results. Activity calls are given as the source filed them. The calls were made as follows: active = growth percent below 10; inactive = the rest.

Key:
Test in all cases: NCI-60 one-dose screen, 48 h (100 = growth as untreated, 0 = no growth, -100 = all killed)
NCI-H23 lung = details: 10 µM unless noted
NCI-H226 lung = details: 10 µM unless noted
NCI-H322M lung = details: 10 µM unless noted
HOP-62 NSCLC = details: 10 µM unless noted
NCI-H460 lung = details: 10 µM unless noted
HOP-92 NSCLC = details: 10 µM unless noted
NCI-H522 lung = details: 10 µM unless noted
A549/ATCC NSCLC = details: 10 µM unless noted
786-0 renal = details: 10 µM unless noted
COLO 205 colon = details: 10 µM unless noted
DU-145 prostate = details: 10 µM unless noted
K-562 leukemia = details: 10 µM unless noted
MALME-3M melanoma = details: 10 µM unless noted
MDA-MB-231 breast = details: 10 µM unless noted
RXF 393 renal = details: 10 µM unless noted
SF-268 CNS = details: 10 µM unless noted
SF-295 CNS = details: 10 µM unless noted
SF-539 CNS = details: 10 µM unless noted
UACC-257 melanoma = details: 10 µM
M14 melanoma = details: 10 µM unless noted

| SMILES | growth (NCI-H23 lung) | growth (NCI-H226 lung) | growth (NCI-H322M lung) | growth (HOP-62 NSCLC) | growth (NCI-H460 lung) | growth (HOP-92 NSCLC) | growth (NCI-H522 lung) | growth (A549/ATCC NSCLC) | growth (786-0 renal) | growth (COLO 205 colon) | growth (DU-145 prostate) | growth (K-562 leukemia) | growth (MALME-3M melanoma) | growth (MDA-MB-231 breast) | growth (RXF 393 renal) | growth (SF-268 CNS) | growth (SF-295 CNS) | growth (SF-539 CNS) | growth (UACC-257 melanoma) | growth (M14 melanoma) |
| --- | --- | --- | --- | --- | --- | --- | --- | --- | --- | --- | --- | --- | --- | --- | --- | --- | --- | --- | --- | --- |
| CC(=O)c1ccc(NC(=O)COc2ccc(C3SCC(=O)N3c3ccc(Br)cc3)cc2)cc1 (stereo not given) | 95.1% | 93% | 99.1% | 93.5% | 108% | 84.4% | 84.8% | 93.9% | 104% | 104% | 104% | 90.8% | 107% | 90.6% | 99.3% | 103% | 98% | 99.2% | 102% | 99.9% |
| COc1ccc(-c2cc(-c3ccc(Cl)cc3)nc3nc(N)nn23)cc1 | 108% | 99.6% | 102% | 107% | 107% | 102% | 93.9% | 93.8% | 87.7% | 105% | 101% | 116% | 118% | 104% | 91.8% | 89.9% | 97.3% | 95.5% | 109% | 117% |
| Nc1nc(-c2cccc([N+](=O)[O-])c2)c(N=Nc2ccccc2Cl)s1 | 60.8% | 70.4% | 86.3% | 56.1% | 41% | 31.8% | 60.1% | 51.8% | 52.6% | 93.1% | 52.6% | 52.5% | 111% | 54.1% | -13.6% (active) | 68.4% | 70.8% | 17.8% | 104% | 77.7% |
| Nc1n[nH]c2cccc(C#Cc3cccc(NC(=O)c4cccc(OC(F)(F)F)c4)c3)c12 | 35.1% | 46.8% | 77.3% | 59.4% | 58.1% | -9.3% (active) | 49.2% | 71.4% | 65.3% | 49% | 71.4% | 7.22% (active) | 2.17% (active) | 17.7% | 24.2% | 50.9% | 73.8% | 6.63% (active) | 63.1% | 31% |
| CCN1C(=O)N(CC)C2C1NN=C1SC(c3ccccc3)=CC(=O)N12 (stereo not given) | 33% | 40.4% | 50.6% | 30.7% | 6.45% (active) | 44.3% | -42.6% (active) | 36.3% | 37.6% | -40.3% (active) | 26% | 11.7% | 46.7% | 38.8% | -11.1% (active) | 62.4% | 11.1% | -8.38% (active) | 63.6% | 5.39% (active) |
| C#CCOc1ccc(C(Nc2ccc(OC)cc2)c2nnnn2C2CCCCC2)cc1 (stereo not given) | 99.8% | 101% | 97.3% | 98.9% | 103% | 93.9% | 89.3% | 92.2% | 95.5% | 106% | 109% | 94.4% | 98.5% | 86.6% | 114% | 102% | 100% | 104% | 102% | 97.2% |
| C=C(C)C(=O)O[C@H]1C[C@@]2(C)OC(=CC2=O)[C@H](C)[C@H](O)[C@H]2OC(=O)C(=C)[C@@H]21 | 58.4% | 92.2% | 93.8% | 93.5% | 93.3% | 69.7% | -67.6% (active) | 94.7% | 64.2% | 13.6% | 73.2% | 20.4% | 48.3% | 76.6% | 22.2% | 79.8% | 93.8% | 74.7% | 67% | 71.7% |
| C#C[C@]1(O)CC[C@H]2[C@@H]3CC=C4c5sc(Nc6ccc(OC)nc6)nc5CC[C@]4(C)[C@H]3CC[C@@]21C | 63.1% | 47.4% | 85% | 51.7% | 41.5% | 60% | 36% | 55.2% | -27.6% (active) | 49.3% | 24.8% | 6.1% (active) | 55.2% | 64.8% | -15.7% (active) | 45.9% | -29.7% (active) | 13.9% | 89% | 59% |
| O=C(/C=C/Nc1ccc(S(=O)(=O)O)cc1)c1ccc(F)cc1 | 95.9% | 98.5% | 102% | 117% | 101% | 96.2% | 98.5% | 101% | 106% | 101% | 103% | 106% | 105% | 106% | 99.9% | 102% | 98.7% | 94% | 101% | 96% |
| O=C1Nc2ccc(Cl)cc2/C1=C/c1ccc(OCc2ccc(Br)cc2F)cc1 | 98.6% | 73.5% | 99.6% | 101% | 103% | 95% | 100% | 102% | 102% | 103% | 101% | 91.2% | 100% | 94.7% | 85.3% | 98.5% | 103% | 99.4% | 101% | 90.1% |
| O=C1CSC(=O)N1Cc1cc2ccccc2nc1Cl | 99.7% | 102% | 108% | 101% | 106% | 94.5% | 94.3% | 99.6% | 100% | 109% | 104% | 99.8% | 94.2% | 103% | 96% | 99.1% | 101% | 108% | 103% | 103% |
| CN1C(=O)/C(=C/C=C/c2ccco2)SC1=S | 75.7% | 70.1% | 88.8% | 93.8% | 99.1% | 98.9% | 71.3% | 72% | 84.9% | 94.3% | 101% | 77.7% | 36% | 86.8% | -20.9% (active) | 91.2% | 101% | 84.7% | 88.1% | 45% |
| Oc1ccc(CSc2nnc(-c3ccccc3)o2)c2cccnc12 | 27.8% | 51.2% | 25.7% | 13.8% | 2.23% (active) | -3.86% (active) | 22.6% | 17.6% | 24.5% | 98.9% | 30% | 10.4% | 36.1% | 47% | 24.5% | 21.8% | 2.18% (active) | 13.2% | 6.39% (active) | 15.5% |
| Cc1nn(-c2ccc(Br)cc2)c2nc(CCl)[nH]c(=O)c12 | 103% | 102% | 104% | 98.5% | 109% | 101% | 85.5% | 96.9% | -88.8% (active) | 103% | 110% | 75.6% | 106% | 94.1% | 119% | 99.4% | 100% | 77% | 101% | 101% |
